According to PubChem BioAssay AID588827 (Broad Institute, 2011):
In all, about 2,400 compounds went through this assay and about 20 (0.8%) were called active. Another 19% or so got no clear call; they are omitted.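 How the source made its calls: active means fitted half-maximal concentration for signal decrease at or below twice the top tested dose, in every repeat run; inconclusive means repeat runs disagree, or flat partial inhibition, or poor fit; inactive means all runs flat, wrong-direction or potency beyond limit.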 The list is a sample of the results. Measured potencies and affinities stand elsewhere.

assay: GFP reporter loss versus dox-driven RFP – NIH3T3 R4 cells, cherry-pick, set 4, dose response (AID 588827); conditions: NIH3T3 R4 HSF-1 GFP reporter, heat shock, 48 h; series mostly up to 19.5 µM

outcome, inactive:
Nc1ncnc2oc(-c3ccco3)c(-c3ccco3)c12
CCN1CC2([N+](=O)[O-])C=CC(=O)C([N+](=O)[O-])(C1)C2CC(=O)c1ccccc1 (stereo not given)
CCOC(=O)c1c(N)sc2c(O)c(Br)ccc12
Cc1[nH]c2ccccc2c1/C=C/c1nc2ccccc2c(=O)n1-c1cccc([N+](=O)[O-])c1
O=C(c1ccc([N+](=O)[O-])s1)N1CCN(c2cccc(Cl)c2)CC1
O=C(O)c1cccc(COc2ccc3c(c2)CCC3)c1
CC(C)c1ccc(-c2nc3ccccc3s2)cc1
CC1=Nc2ccc(C)c3nc(C)cc(c23)N1c1ccc(C)cc1
N#Cc1cc2c(nc1SCC(=O)N1CCOCC1)CCCCC2
COc1ccc(/C=C/C(=O)Oc2ccc(/C=N/NC(=O)COc3c(C)cccc3C)cc2)cc1
CCN(c1ccccc1)S(=O)(=O)c1cnc[nH]1
COc1ccccc1N=Nc1ccc(O)c2ncccc12
COc1cccc(NC(=O)Nc2nnc(Cc3ccccc3F)s2)c1
COc1ccccc1C(=O)NCCC(=O)NNC(=O)Cn1ccc(C(F)(F)F)n1
Nc1nc(Cl)nc2ccc(Br)cc12
CCN1CCN(/C=N/c2nc3c(s2)CCCC3)CC1
Cn1c(=O)c2c(nc(Oc3cccc(O)c3)n2C)n(C)c1=O
Cc1ccc(NC(=O)CCN2C(=O)C3CCCCC3C2=O)cc1[N+](=O)[O-] (stereo not given)
O=C(CCCCCn1c(=S)[nH]c2cc3c(cc2c1=O)OCO3)N1CCN(C(=O)c2ccco2)CC1
CCCCOc1ccc(N=Cc2ccc[nH]2)cc1
CCOc1ccc(-c2nc(CSCC(=O)N3CCN(c4cccc(OC)c4)CC3)c(C)o2)cc1
O=C(NCCN1CCCCC1)Nc1ccccc1Cl
CCC1CCCCN1CCCNC(=O)CSc1nc2nc(C)c(Cc3ccc(C)cc3)c(C)n2n1 (stereo not given)
O=C(Nc1ccc2c(c1)ncn2C1CCCCC1)c1ccco1
CC(C)(C)c1ccc(C(=O)NC(=S)Nc2nc3c(s2)CCCC3)cc1
N#Cc1nc(-c2ccco2)oc1N1CCN(Cc2ccccc2)CC1
COc1ccc(S(=O)(=O)/C(C#N)=C/Nc2cccc(OC)c2)cc1
CCCC[C@@H]1C[C@H]1[C@@H](NC(=O)c1ccco1)c1ccc(Cl)cc1
Cc1ccc(C(=O)Nc2cccc(C(F)(F)F)c2)cc1NC(=O)c1ccno1
Fc1ccc(CO/N=C/C2=C(Cl)c3ccccc3CC2)cc1
COc1ccc(-n2c(C)c(C(C)=O)c(C(C)=O)c2C)cc1
CSc1ncccc1C(=O)N1CCCC(N2CCN(c3ccccc3F)CC2)C1 (stereo not given)
CC(=O)N/C(=N\c1nc(C)cc(C)n1)Nc1ccc2ccccc2c1
Cc1ccc(/C=C(\NC(=O)c2ccccc2)C(=O)N2CCCC2C(=O)O)cc1 (stereo not given)
COc1ccc(NC(=S)Nc2ccc(C)c(S(=O)(=O)N3CCCCC3)c2)cc1
Oc1ccccc1CNc1ccc(OC(F)(F)F)cc1
CCOc1c2ccc(C(=O)NCc3ccccc3OC)cc2nn1CC
CC(O/N=C\c1ccccc1O)C(=O)Nc1ccccc1C(=O)N1CCOCC1 (stereo not given)
COc1cccc(N(C(=O)c2cccs2)c2nc3ccccc3s2)c1
CCOc1cc(C#N)c(NC(=O)c2cccnc2Cl)cc1OCC
C=CCSc1nc2ccccc2n1C(=O)/C=C/c1cc(OC)c(OC)c(OC)c1
O=C(Nc1ccc(N2CCCCC2)cc1)c1ccccn1
Cc1cc(C)c(N=C2SCC(=O)N2Cc2ccco2)c(C)c1
O=C(NC(=O)c1cccc(F)c1)OC[C@@H]1CCCN2CCCC[C@H]12
CCCCN(C(=O)COc1ccc(C)cc1OC)c1c(N)n(CCC)c(=O)[nH]c1=O
Cc1cc(C)c2c(c1)/C(=N/NS(=O)(=O)c1ccc(Br)cc1)CCC2
Cc1ccc(N(C)C(=O)CN(C)S(=O)(=O)c2ccc3c(c2)n(C)c(=O)c(=O)n3C)cc1
CCC(=O)Nc1cc2nn(-c3ccc(C)cc3)nc2cc1C
O=C1C(Cc2ccccc2)Nc2ncnc(N3CCN(c4ccccc4)CC3)c2N1Cc1ccccc1 (stereo not given)
O=C(CSC(=S)N1CCCCC1)Nc1ncc2c(n1)CCCC2=O
N#Cc1c(SCC(=O)Nc2nccs2)nc2c(c1-c1ccco1)CCCC2
CCN1C(=O)[C@H]2[C@@H](c3ccc(C)cc3)N3C(=O)N(c4ccc(C)cc4)C(=O)[C@@]3(C)[C@H]2C1=O
CC(C)Cc1csc(NC(=O)c2ccc(F)cc2)c1C(=O)O
CCOC(=O)c1ccc(NC(=S)NC(=O)C2CCCC2)cc1
CCOC(=O)c1ccc(Nc2ncnc3nc[nH]c23)cc1
COc1ccc(C(=O)N2CCN=C2SCc2cccnc2)cc1OC
COc1ccc(NC(C)=O)cc1NC(=O)CN1CCN(CC(=O)Nc2ccccc2Cl)CC1
CC1(C)CC(=O)C2=C(C1)N(Cc1ccccc1)C(=O)C2(NC(=O)C(C)(C)C)C(F)(F)F (stereo not given)
Cc1ccc(C(=O)CSc2cnc3ccccc3n2)cc1C
C/C(=N\NC1=NCCN1)c1ccc(N)c([N+](=O)[O-])c1
Cc1ccc(OCC(=O)Nc2ccccc2C(=O)N2CCCCC2)cc1
CCN(CC)S(=O)(=O)c1cccc(NC(=O)CCNC(=O)NC23CC4CC(CC(C4)C2)C3)c1
Cc1cccc(CS(=O)(=O)Cc2ccc(C(=O)NCc3cccs3)o2)c1
CC(C)OCCCn1c(NN)nc2ccccc2c1=O
COc1nc(N)c(C#N)c(-c2ccc(N(C)CCC#N)cc2)c1C#N
CCCSc1nnc(CNS(=O)(=O)c2ccc(C)cc2)n1C
Cc1ccc(CSCC(=O)N(C)CC(=O)Nc2ccc(C)cc2)cc1
COc1ccc(O)c(-c2c(-c3ccc(Cl)cc3)n[nH]c2C)c1
COc1ccc(NCc2nnc(SCC(=O)Nc3cc(C(F)(F)F)ccc3Cl)o2)cc1
O=C(CCCc1nc(-c2ccccc2Cl)no1)NC1CCCC1
COc1ccc(CC(C)Nc2cccc(SC)c2)cc1 (stereo not given)
O=C(CN(Cc1ccccc1Cl)S(=O)(=O)c1ccc(Cl)cc1)N/N=C/c1ccc(C(=O)O)cc1
Cc1ccc(N=Nc2ccc3ccccc3c2O)cc1
C=CCn1c(=NC(=O)C2CC2)sc2cc(NC(C)=O)ccc21
CCCCNC(=O)C(=O)N/N=C/c1ccc(C(=O)OC)cc1
O=c1cc(-c2ccccc2)c2ccc(O)cc2o1
CC(=O)c1ccc(NC(=O)C2CCN(S(=O)(=O)c3cccc4cccnc34)CC2)cc1
COc1ccc(NC(=S)Nc2ccc(F)cc2)c(OC)c1
O=C(CSc1ccc(Br)cc1)Nc1ccccc1N1CCOCC1
COc1cc(C(=O)N2CCSCC2)ccc1OC1CCN(C(C)=O)CC1
COc1ccccc1Oc1ccc2c(c1)C(=O)N(c1ccc(Br)c3cccnc13)C2=O
Cc1c(Cl)cccc1NC(=O)Nc1cnccn1
CCN(CC)c1ccc(CNc2nc3ccccc3n2CCN2CCOCC2)cc1
CN(C(=O)c1ccc2c(c1)SC1=NS(=O)(=O)CCN12)C(c1ccccc1)c1ccccc1
O=c1o[nH]c(-c2ccccc2)c1-c1ccccc1
O=C(Nc1cccc(Cl)c1)N1CCOCC1
CCOC(=O)C1(Cc2ccc(OC)cc2)CCN(C(=O)c2csc(C)n2)CC1
Cc1ccccc1-c1nc2sc3c(c2c(=O)n1N)CCCC3
Cn1c(=O)cc(SCC(=O)N2CCN(C(=O)c3ccco3)CC2)c2ccccc21
Cc1[nH]c2ccccc2c1C(C[N+](=O)[O-])c1cccs1 (stereo not given)
COc1cccc(-c2cc3nc4c(c(NCC(C)(C)CN(C)C)n3n2)CCCC4)c1
CCOc1ccc(NC(=O)C2CCCN(c3nn4c(=O)cc(C)nc4s3)C2)cc1 (stereo not given)
Cc1ccc2nc(-c3ccccc3NC(=O)CCC(=O)O)c(=O)[nH]c2c1
N#CC1=C(N)Oc2cc(N)ccc2C1c1ccccc1Cl (stereo not given)
Cc1cc(Nc2ccc3c(c2)OCCO3)c2cc(Cl)ccc2n1
CCn1nc(C)c(/C=N/NC(=O)c2c[nH]c3ccccc23)c1C
N#Cc1c(N)nc(SCc2ccncc2)c(C#N)c1-c1cccs1
CCOc1ccc(N(CC(=O)NC2CCCCC2)C(=O)CCC(=O)Nc2nc(C)cs2)cc1
CCSc1nnc(-c2ccc(S(=O)(=O)NCc3cccs3)cc2)o1
O=C(c1cc2c(s1)-c1ccccc1OC2)N1CCN(c2ccccc2)CC1
Cc1cc(/C=C2/C(=O)NN(c3ccccc3)C2=O)c(C)n1-c1ccc(O)cc1
C/C(=N\Nc1nncc2ccccc12)c1ccc(Cl)c([N+](=O)[O-])c1
Cc1cc(Cl)ccc1OCCCC(=O)N1CCOCC1
CCC(NC(=S)NC1CCCCC1)c1ccccc1 (stereo not given)
CCN(CC(=O)Nc1c(F)cccc1F)C(=O)Cc1n[nH]c(=O)c2ccccc12
COC(=O)C1=C(C)N(CCCC(=O)O)C(=O)NC1c1ccc(C#N)cc1 (stereo not given)
O=C(CN1CCCCC1)Nc1cccc2c1OCO2
CC(CN1CCOCC1)OC(=O)C(c1ccccc1)c1ccccc1 (stereo not given)
O=C(O)CSCC(=O)Nc1ccc(C2CCCCC2)cc1
Cc1ccnc(NC(c2ccsc2)c2ccc3ccc(C)nc3c2O)c1 (stereo not given)
